Results on 40 compounds are retold here after PubChem BioAssay (Tox21).

SMILES strings stand for the structures. Results filed as inconclusive are left out. Calls of active or inactive are those of the source. Calls follow the shape of the dose curve; as a rule, active = well fitted activation curve with a large enough effect in the signal ratio in the repeat runs (not every such curve was filed as active); inconclusive = weak or mixed curves, or effect the other way; inactive = no such curve, though single readings can be large or run the other way; the % refers to the signal ratio.

Sequence of Peroxisome proliferator-activated receptor gamma (Homo sapiens) (P37231 whole entry, looked up): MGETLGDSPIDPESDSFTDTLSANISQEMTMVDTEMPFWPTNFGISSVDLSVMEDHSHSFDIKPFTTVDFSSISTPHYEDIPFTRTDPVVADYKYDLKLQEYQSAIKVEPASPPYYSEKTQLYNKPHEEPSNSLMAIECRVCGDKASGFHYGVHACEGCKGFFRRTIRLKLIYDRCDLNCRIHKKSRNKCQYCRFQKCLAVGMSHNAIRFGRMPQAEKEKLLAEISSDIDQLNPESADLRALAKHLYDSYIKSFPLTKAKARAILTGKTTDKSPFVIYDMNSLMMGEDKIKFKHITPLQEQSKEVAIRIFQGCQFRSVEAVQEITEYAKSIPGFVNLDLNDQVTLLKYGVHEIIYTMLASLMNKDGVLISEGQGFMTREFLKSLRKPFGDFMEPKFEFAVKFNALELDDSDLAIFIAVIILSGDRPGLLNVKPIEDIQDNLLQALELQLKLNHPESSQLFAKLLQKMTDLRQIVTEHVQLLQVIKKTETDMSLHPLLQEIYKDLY

In this experiment the target is Peroxisome proliferator-activated receptor gamma (Homo sapiens) (UniProt P37231). The experiment can be described thus: qHTS assay to identify small molecule agonists of the peroxisome proliferator-activated receptor gamma (PPARg) signaling pathway (AID 743094). The conditions noted are these: HEK293H PPARg-UAS-bla, beta-lactamase FRET ratio, 17 h; series mostly up to 57 µM. The source says:
U.S. Tox21 Program National Center for Advancing Translational Sciences [NCATS] NIH Chemical Genomics Center [NCGC] U.S. Environmental Protection Agency [EPA] National Institutes of Environmental Health Sciences [NIEHS] National Toxicology Program [NTP] U.S. Food and Drug Administration [FDA] Tox21 Assay Overview: The peroxisome proliferator-activated receptors (PPARs) are lipid-activated transcription factors of the nuclear receptor superfamily with three distinct subtypes namely PPAR alpha, PPAR delta (also called PPAR beta) and PPAR gamma (PPARg). All these subtypes heterodimerize with Retinoid X receptor (RXR) and these heterodimers regulate transcription of various genes. PPAR-gamma receptor (glitazone receptor) is involved in the regulation of glucose and lipid metabolism. To identify the compounds that activate PPAR-gamma signaling, GeneBLAzer PPAR gamma UAS-bla HEK293H cell line (Invitrogen, Carlsbad, CA, USA) containing a beta-lactamase reporter gene under control of the control of an upstream activator sequence (UAS) stably integrated into HEK293H cells was used to screen Tox21 compound library.
Tox21 Assay Protocol Summary: PPARg-bla cells were dispensed at 3000 cells/6uL/well in 1536-well black wall/clear bottom plates using a Multidrop Combi (Thermo Fisher Scientific, Waltham, MA) dispenser. After the assay plates were incubated at 37C and 5% CO2 for 5 h, 23 nL of compounds dissolved in DMSO, positive controls or DMSO only was transferred to the assay plate by a Pintool station (Kalypsys, San Diego, CA). The assay plates were incubated at 37C for 17 h. After 1 uL of LiveBLAzerTM B/G FRET substrate was added using a Bioraptr Flying Reagent Dispenser (FRD) workstation (Beckman Coulter, Indianapolis, IN, USA), the plates were incubated at room temperature for 1 h, and fluorescence intensity was measured by an Envision plate reader (PerkinElmer, Shelton, CT).
In general terms: qHTS replaces the single test concentration by a dilution series.
As for `O=C1OC(=O)c2ccccc21`, the outcome was inactive.
Under `OC(CCN1CCCCC1)(c1ccccc1)c1ccccc1` stands “inactive”.
With `Cc1cc(O)c2c(c1)C(=O)c1cccc(O)c1C2=O`, the outcome was inactive.
For the compound `CC(C)COC(=O)CCCCC(=O)OCC(C)C`, the outcome was inactive.
The entry for `CN(C)CCCNCCC#N` is “inactive”; for `CCOC(=O)CCc1ccccc1` it is “inactive”.
Consider `CCCCOC(=O)C(=O)OCCCC`, for which the result was inactive.
In the case of `C[C@H](CCC(=O)NCC(=O)O)[C@H]1CC[C@H]2[C@@H]3[C@H](O)C[C@@H]4C[C@H](O)CC[C@]4(C)[C@H]3C[C@H](O)[C@]12C`, the outcome was inactive.
On to `COc1cc([N+](=O)[O-])ccc1N`, for which the result was inactive.
As for `CC(=O)c1ccc(OCC(=O)N2CCCCC2)cc1`, the result was inactive.
The entry for `N#CCCOCCOCCC#N` is “inactive”; for `C=CCOc1cc(Cl)ccc1C(=O)NCCN(CC)CC` it is “inactive”; for `C=C[C@@H](C)CCC=C(C)C` it is “inactive”.
On to `CCCCCCCC/C=C\CCCCCCCC(=O)OC[C@@H](O)[C@H]1OC[C@H](O)[C@H]1O`, for which the result was inactive.
Take `CC1=CC[C@H](CC=O)C1(C)C`: the result was inactive.
Turning to `NS(=O)(=O)c1cc2c(cc1Cl)NC(CC1CCCC1)NS2(=O)=O` (stereo not given), the result was inactive.
The entry for `Cc1ccccc1OCC1CO1` (stereo not given) is “inactive”; for `CC(C)CCCCCCOC(=O)C1CCCCC1C(=O)OCCCCCCC(C)C` (stereo not given) it is “inactive”; for `CCOC(=O)C(C)(C)C` it is “inactive”.
The entry for `COCC(=O)Nc1c(I)c(C(=O)NCC(O)CO)c(I)c(C(=O)N(C)CC(O)CO)c1I` (stereo not given) is “inactive”; for `O=C(O)Cc1cccc(-c2cc(CCCCCCc3ccc(O[C@H]4O[C@H](CO)[C@@H](O)[C@H](O)[C@@H]4O)c(-c4cccc(CC(=O)O)c4)c3)ccc2O[C@H]2O[C@H](CO)[C@@H](O)[C@H](O)[C@@H]2O)c1` it is “inactive”.
Take `CC(C)(c1ccc(Oc2ccc3c(c2)C(=O)OC3=O)cc1)c1ccc(Oc2ccc3c(c2)C(=O)OC3=O)cc1`: the outcome was inactive.
Under `CCC(O)C(C)(C)C` (stereo not given) stands “inactive”; under `CCCOC(=O)CCCCC(=O)OCCC`, “inactive”; under `CCCCC/C=C/CC(=O)OC`, “inactive”.
Take `COCCOCCOCCOC`: the result was inactive.
Under `O=C(/C=C/c1ccccc1)NCCO` stands “inactive”; under `O=c1[nH]c(=O)c2[nH]c(=O)[nH]c2[nH]1`, “inactive”; under `CCN(Cc1cccc(S(=O)(=O)O)c1)c1ccccc1`, “inactive”.
The entry for `CCC(=O)c1ccc(O)cc1` is “inactive”; for `CCc1nccnc1C` it is “inactive”.
Under `CC(Cl)COP(=O)(OCC(C)Cl)OCC(C)Cl` (stereo not given) stands “inactive”; under `CCOC(=O)CC(CC(=O)OCC)(OC(C)=O)C(=O)OCC`, “inactive”; under `Nc1cc(Cl)cc(S(=O)(=O)O)c1O`, “inactive”.
Regarding `CCC1COC(=O)O1` (stereo not given), the outcome was inactive.
Under `CC(C)COC(=O)COc1ccc(Cl)cc1Cl` stands “inactive”; under `O=CN1CCOCC1`, “inactive”.
Under `C=CCOC(=O)c1ccc(C(=O)OCC=C)c(C(=O)OCC=C)c1` stands “inactive”; under `Cc1ccccc1C`, “inactive”.
`NC(=O)NC(=O)Cc1ccccc1`: the outcome was inactive.
